Compound activity deposited in PubChem by several laboratories.
UBC13 inh: human UBC13 polyubiquitination inhibition. P61088. UBC13 polyubiquitin chain formation, TR-FRET. inhibition, % at 20 µM. 330,000 tested, 0.47% active. AID 485273; in the data active = inhibition above about 45%, passing the limit was not always enough; inconclusive = no clear call, values can overlap the other calls
Target sequence (P61088 whole entry, looked up): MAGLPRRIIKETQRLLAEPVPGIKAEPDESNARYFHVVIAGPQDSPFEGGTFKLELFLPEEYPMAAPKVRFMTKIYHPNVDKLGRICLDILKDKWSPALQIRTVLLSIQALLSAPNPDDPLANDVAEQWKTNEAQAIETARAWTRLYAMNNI
HGIII-sPLA2 inh: Inhibits HGIII-sPLA2 liposome hydrolysis, primary screen. QFRET BODIPY PC-A2 liposome hydrolysis, fluorescence. inhibition, % at 12.2 µM. 370,000 tested, 0.56% active. AID 743126;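 active = inhibition above mean plus 3 SD of compounds lying within the high and low control bounds, cut at about 19% in these data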;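 also: 0% = median of test compound wells and 100% = no enzyme DMSO wells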
NR3A LBD binder: modulates the human NR3A ligand-binding domain | NR3A LBD differential scanning fluorimetry, Tm shift; 0% = protein alone, 100% = glycine-bound protein | Tm shift relative to glycine control, % at 25 µM | 340,000 tested, 2.5% active | AID 1259313;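 active = melting temperature shift of at least 10% of the positive control shift, at one fixed dose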
UBC9 SUMO inh: blocks human SUMOylation mediated by UBC9. 290,000 tested, 0.36% active. inhibition, % at 35 µM. HTRF SUMOylation assay, SAE1/SAE2 + UBC9, in vitro. AID 2006; in the data active = inhibition above about 50%, passing the limit was not always enough; inconclusive = no clear call, values can overlap the other calls
Target sequence (P63279 whole entry, looked up): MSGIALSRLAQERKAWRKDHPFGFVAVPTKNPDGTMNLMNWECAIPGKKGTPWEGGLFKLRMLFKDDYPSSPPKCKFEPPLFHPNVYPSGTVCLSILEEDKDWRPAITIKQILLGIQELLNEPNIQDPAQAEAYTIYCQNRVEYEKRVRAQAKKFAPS
Active calls of the source: *; u = inconclusive; x = no result given. Hits are enriched below; roughly 3.3% of the tested compounds scored in any of these assays.

SMILES	UBC13 inh	HGIII-sPLA2 inh	NR3A LBD binder	UBC9 SUMO inh
O=C(Nc1ccc(COc2ccccc2)cc1)c1cccc([N+](=O)[O-])c1	-17.7	6.7	21.9*	14.5
CC(C)(C)Nc1nc(SCC(=O)Nc2ccccc2Cl)nc(N2CCOCC2)n1	-3.0	5.2	17.4*	-8.0
O=C(Nc1ccc(F)cc1)OCCN1CCCC12CCC(c1ccccc1)CC2 (configuration not stated)	x	-4.4	x	x
O=C(N/N=C/c1cc(Cl)cc([N+](=O)[O-])c1O)c1cc(-c2ccccn2)nc2ccccc12	-75.3	x	-1.8	86.6*
O=C(CSc1ccc(Cl)cc1)Nc1ccc(N2CCN(c3ccccc3)CC2)c(F)c1	-34.7	13.1	19.4*	31.0
Cc1cccc(NC(=O)/C=C/c2ccc([N+](=O)[O-])s2)c1	x	1.4	12.4*	6.4
Cc1ccc(-c2cc(-c3nnc(SCc4cccc5ccccc45)n3N)[nH]n2)cc1	x	0.2	x	x
CC(Oc1ccc(Cl)cc1Cl)C(=O)NNC(=O)c1cccnc1 (configuration not stated)	-2.7	3.0	-2.4	4.8
O=C(Nc1ccccc1)Nc1ccc2nnsc2c1	4.8	-4.9	42.2*	5.3
CCOc1ccc(CCN2C(=S)N([C@@H](CC(C)C)CN3CCCC3CN3C(=S)NC[C@@H]3Cc3ccc(O)cc3)C[C@@H]2Cc2ccccc2)cc1 (some centres not stated)	x	-24.2	30.5*	x
O=C(CCCCn1c(=O)c2ccccc2n(Cc2ccc(Cl)cc2)c1=O)NCc1ccco1	12.9	1.2	13.6*	14.6
N#CC1=C(N)NC(SCC(=O)c2ccc(Cl)cc2)=C(C#N)C12CCCC2	21.4	-29.1	5.7	-3.5
COc1ccc(NC(=O)CC2C(=O)N(c3ccc(Cl)cc3)C(=S)N2CCc2ccncc2)cc1 (configuration not stated)	13.7	x	10.0*	6.6
O=C(Nn1c(O)c(C=C2N=c3ccccc3=N2)sc1=S)c1ccc(Cl)cc1	-23.3	1.2	32.2*	-19.8
O=C1C(=Cc2cccc(Cl)c2)Cc2ccccc21	x	4.2	x	x
Nc1nonc1-n1nnc(C(=O)N/N=C/c2ccc(OCc3ccc(F)cc3)cc2)c1COc1ccccc1	-5.4	-1.4	25.9*	27.3
Cc1ccc2nc(SCC(=O)N3CCN(C(=O)c4ccco4)CC3)[nH]c2c1	1.2	2.5	-1.7	-2.3
O=S(=O)(c1ccccc1)n1c(CN2CCOCC2)nc2ccccc21	x	0.5	x	x
COC(=O)C1CN(Cc2cn(Cc3ccccc3)nn2)CCS(=O)(=O)N1Cc1ccc(C)cc1 (configuration not stated)	x	-1.1	x	x
O=C(Nc1ccccc1C(F)(F)F)c1cc(S(=O)(=O)N2CCC3(CC2)OCCO3)ccc1F	8.2	-0.9	0.5	18.6
O=c1[nH]c(-c2ccc(Cl)cc2)cs1	2.1	14.4	-1.1	19.6
Cc1[nH][nH]c(=O)c1C(c1ccc(-c2ccccc2C(=O)O)o1)c1c(C)[nH][nH]c1=O	x	2.5	-0.2	96.9
COc1ccc(/C=C/C(=O)c2ccoc2)cc1	-3.2	-2.7	-0.3	16.5
Cc1ccccc1Nc1nc(-c2sc(NC(=O)c3ccccc3)nc2C)cs1	92.9*	x	x	-20.2
CCOC(=O)N(C)[C@H]1C[C@H]2c3[nH]c4cccc(-c5cccc(F)c5)c4c3CCN2C(=O)[C@H]1[C@H](C)O	x	-2.1	x	x
SMILES	UBC13 inh	HGIII-sPLA2 inh	NR3A LBD binder	UBC9 SUMO inh
O=C(CSc1nnc(-c2ccncc2)n1-c1ccc(Br)cc1)c1ccccc1	x	-30.4	x	x
COc1ccc(NC(=O)CC2C(=O)N(c3ccc(F)cc3)C(=S)N2NC(=O)c2ccc(Cl)cc2)cc1 (configuration not stated)	-4.0	0.8	-1.8	38.7
O=C(CSc1nnc(-c2ccccc2)n1-c1ccc(Cl)cc1)Nc1ccc2cn[nH]c2c1	x	0.6	x	x
NC(=O)N/N=C/c1ccc(-c2ccc([N+](=O)[O-])cc2)o1	-19.2	10.3	2.0	6.5
COc1cccc(NC(=O)c2ccc(-c3ccccc3[N+](=O)[O-])o2)c1	-17.1	-14.7	27.6*	24.7
COc1ccc(C(=O)NCC2CCCO2)cc1 (configuration not stated)	-4.9	-3.2	11.6*	-17.6
Cc1ccc([N+](=O)[O-])cc1N	1.3	4.8	-4.9	8.0
COc1cc(NC(=O)C(OC(=O)CNC(=O)c2ccccc2)c2ccccc2)cc(C(F)(F)F)c1 (configuration not stated)	x	-2.5	x	x
CCOC(=O)CNS(=O)(=O)Cc1ccccc1	14.0	7.2	2.1	x
O=C(Nc1cccc(S(=O)(=O)Nc2ccccc2Cl)c1)c1ccc(N2CCCC2)c([N+](=O)[O-])c1	-19.2	-26.8	10.8*	-3.9
NNC(=O)C1CCN(S(=O)(=O)c2ccc(Cl)cc2)CC1	3.3	-6.4	-3.7	x
CCCCCCCNC(=O)C1(CC2CC(c3ccc(Cl)cc3)=NO2)CCN(C(=O)Cc2ccc(F)cc2)CC1 (configuration not stated)	-3.4	3.4	-0.6	5.4
CCOc1ccc(NC2=C(OC)C(=O)c3ccccc3C2=O)cc1	-129.9	3.3	-0.7	56.6*
c1nc(NC[C@@H]2CCCO2)c2cc(-c3ccc4c(c3)OCO4)ccc2n1	x	4.0	x	x
CCCCN1CC[C@@H](C)Oc2cc(Br)ccc2S1(=O)=O	x	6.3	x	x
Cc1ccc(C)c(SCC(=O)OC/C(O)=C(\C#N)c2nc3ccccc3[nH]2)c1	x	-6.5	-1.0	40.9
CCOC(OCC)P(=O)(CNC(c1ccccc1)(c1ccccc1)c1ccccc1)OCC (configuration not stated)	x	-4.6	x	x
CCCCn1c(=O)[nH]c2nc3cc(N)ccc3nc2c1=O	x	-160.1	-0.8	97.9*
O=C(Nc1ccc(F)cc1F)Nc1ccc(F)cc1F	-5.5	0.6	-2.4	-4.4
O=C(Nc1ccc(F)cc1)Nc1nnc(COc2ccccc2F)s1	-1.3	-20.6	36.5*	28.0
c1ccc(Cn2c(-c3ccccc3)nc3nc4ccccc4nc32)cc1	17.1	8.3	18.0*	-10.1
O=C(Cc1ccc(Cl)cc1)Nc1ccccc1Sc1ccccc1	18.3	-7.9	15.4*	-15.9
O=C(Nc1cccc(Cl)c1)c1ccc2ncsc2c1	10.2	-2.4	33.8*	2.5
C#CCOCCOCCOCCNc1nc(N2CCN(C(=O)CCCCCCCCCCNC(=O)Cn3cc(C[C@@H](C)O)nn3)CC2)nc(N2CCN(C(=O)CCCCCCCCCCNC(=O)[C@@H](CCSC)n3cc(CCO)nn3)CC2)n1	26.0	x	-368.2	x
COc1ccccc1NC(=O)c1c(Nc2ccccc2C)sc(C(=O)Nc2cccc(Cl)c2)c1N	-29.4	-9.7	30.7*	-25.0
O=C(COC(=O)c1ccc(NS(=O)(=O)c2cccs2)cc1)Nc1nc2c(F)c(F)c(F)cc2s1	x	x	9.5	80.5*
CCC(CC)c1nnc(NC(=O)c2c(C)nn(Cc3ccccc3Cl)c2C)s1	-2.9	-14.1	15.6*	16.4
COc1cc(-c2c(C(=O)c3ccccc3)[nH]c(N)c2C(N)=O)ccc1F	x	9.8	x	x
O=C(NNC(=O)c1cccc2ccccc12)c1cccc(Cl)c1	x	-15.2	12.5*	x
Cc1cccc(NC(=O)c2sc3nc(-c4ccccc4)cn3c2C)n1	6.5	-0.5	-2.7	2.4
